Source: PubChem
Compounds with a hit are over-represented: about 0.039% of the library has one in this group of screens.
MBNL1-CUG inh = qHTS Assay for Inhibitors of MBNL1-poly(CUG) RNA binding | Muscleblind-like protein 1 (Homo sapiens), Q9NR56 | TR-FRET MBNL1-His/biotin-(CUG)12 binding, 665/545 ratio | Potency, µM (highest dose often 57.5 µM), without a hit: top-dose activity change, negative = inhibition, usual class: inhibitors | 280,000 tested, 0.036% active; active = well fitted inhibition curve with a large enough effect in the signal ratio, with a control signal flat, not every such curve was filed as active; inconclusive = small, poorly fitted or top-dose-only effect, or effect the other way, or a change in a side signal; inactive = no such curve, though single readings can be large or run the other way; the % refers to the signal ratio; also: potency is read from the fitted curve at half-maximal effect; % is scaled to controls: 0 for no effect and ±100 for the full control effect
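MBNL1-His + Biotin-(CUG)12, cpd titration 92 nM–58 uM; Tb anti-His Ab 0.055 ng/ul, SA-XL665 5 nM (final); 60 min RT; ratiometric 665/545 nm, Ex 340 nm; normalized to buffer and full-complex controls.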
Lamin A splicing = qHTS Assay for Modulators of Lamin A Splicing; HeLa LMNA splicing GFP/RFP minigene ratio, 48 h; 200,000 tested, 0.01% active; Potency, µM (doses to about 46.1 µM), for the others: top-dose ratio change, negative = inhibition, actives largely listed as inhibitors; active = well fitted inhibition curve with a large enough effect in the signal ratio, with a control signal flat, not every such curve was filed as active; inconclusive = small, poorly fitted or top-dose-only effect, or effect the other way, or a change in a side signal; the % refers to the signal ratio; also: potency is read from the fitted curve at half-maximal effect; % is scaled to controls: 0 for no effect and ±100 for the full control effect
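S3 HeLa cells stably expressing lamin A-EGFP splicing minigene plus DsRed2, 600 cells/well, 48 h compound exposure at 37C. Laser-scanning cytometry; analysed as GFP (500-530 nm)/RFP (575-640 nm) total intensity ratio; 0.5% DMSO vehicle.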
CBFb-RUNX1 inh = qHTS Assay for Compounds Blocking the Interaction Between CBF-beta and RUNX1 for the Treatment of Acute Myeloid Leukemia; Runt-related transcription factor 1 (Homo sapiens) + Core-binding factor subunit beta …; AlphaScreen CBFb-His/RUNX1-biotin binding, biochemical; Potency, µM (highest dose often 59.8 µM), inactives show at the top dose activity, negative = inhibition, most hits filed as inhibitors; 230,000 tested, under 10 active; also: % of control where 0% means no effect
Target sequence (Q01196 whole entry, looked up): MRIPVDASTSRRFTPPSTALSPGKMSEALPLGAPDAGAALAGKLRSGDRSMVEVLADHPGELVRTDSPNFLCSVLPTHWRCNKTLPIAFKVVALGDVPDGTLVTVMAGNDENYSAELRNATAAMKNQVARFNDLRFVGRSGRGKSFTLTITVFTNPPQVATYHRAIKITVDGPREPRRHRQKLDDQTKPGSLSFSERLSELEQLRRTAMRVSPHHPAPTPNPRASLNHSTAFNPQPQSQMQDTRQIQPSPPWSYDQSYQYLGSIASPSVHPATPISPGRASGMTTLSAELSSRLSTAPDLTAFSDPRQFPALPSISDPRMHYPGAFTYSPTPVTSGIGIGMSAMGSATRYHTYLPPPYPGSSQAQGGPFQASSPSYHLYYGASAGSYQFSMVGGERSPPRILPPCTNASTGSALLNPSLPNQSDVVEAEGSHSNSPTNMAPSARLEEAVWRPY
Target sequence (Q13951 whole entry, looked up): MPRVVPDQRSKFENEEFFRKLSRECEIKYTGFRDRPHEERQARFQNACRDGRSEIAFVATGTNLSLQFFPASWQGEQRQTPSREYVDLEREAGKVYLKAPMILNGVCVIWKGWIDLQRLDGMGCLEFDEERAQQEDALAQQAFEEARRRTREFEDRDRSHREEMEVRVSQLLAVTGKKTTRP
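CBF-beta (His) and RUNX1 (biotin), 30 nM each; 20 min preassociation; + compound, 15 min; + beads 50 ng each (Ni, streptavidin), 90 min; RT; AlphaScreen read.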
MBNL1 TRFRET = qHTS Assay for Inhibitors of MBNL1-poly(CUG) RNA binding: Initial hit validation from the primary screen | shares compounds with MBNL1-CUG inh | TR-FRET MBNL1-His / biotin-(CUG)12 binding, 60 min | Potency, µM (series often up to 57.6 µM), for the others: at the top dose activity change, negative = inhibition, most hits filed as inhibitors | 140 tested, 50% active | AID 493199, 2011
MBNL1-CUG Alpha = qHTS Assay for Inhibitors of MBNL1-poly(CUG) RNA binding: Initial hit validation in AlphaScreen assay for MBNL1-(CUG)12 binding; shares compounds with MBNL1-CUG inh; AlphaScreen MBNL1-His / biotin-(CUG)12 binding; Potency, µM (titrated, usually from 57.7 µM), for the others: top-dose activity, negative = inhibition, usual class: inhibitors; 140 tested, 30% active; AID 493205, 2011
Menin-MLL HTRF = qHTS Assay for Inhibitors of MBNL1-poly(CUG) RNA binding: Counterscreen HTRF assay; shares compounds with MBNL1-CUG inh; His-Menin/biotin-MLL peptide TR-FRET counterscreen; Potency, µM (highest dose often 57.6 µM), without a hit: at the highest dose activity, negative = inhibition, actives largely listed as inhibitors; 120 tested, 20% active; AID 651843, 2012
Numbers without * were called inactive; ? = inconclusive; . = no result shown; [ ] = dose if it differs, or a comment. Unless noted, calls follow the shape of the dose curve; as a rule, active = well fitted curve in the direction sought with a large enough effect; inconclusive = small, poorly fitted or top-dose-only effect, or another doubt; inactive = no such curve, though single readings can be large; an effect the other way counts as inactive or inconclusive.

SMILES | MBNL1-CUG inh | Lamin A splicing | CBFb-RUNX1 inh | MBNL1 TRFRET | MBNL1-CUG Alpha | Menin-MLL HTRF
N#Cc1ccsc1NC(=O)CN1CCCCCC1 | 1.4% | 5.8% | 0.0% | . | . | .
C=CCOC(=O)N[C@H](/C(C(=O)OC)=C(\C)NCc1ccccc1)c1cccc(OC)c1 | . | . | 9.9% | . | . | .
N#CC(C#N)=C(N)/C(C#N)=C/c1ccc2[nH]ccc2c1 | . | . | 0.8% | . | . | .
NCCCC(N)CC(=O)NC1CNC(=O)C(C2CC(O)N=C(N)N2)NC(=O)/C(=C/NC(N)=O)NC(=O)C(CO)NC(=O)C(CO)NC1=O (stereo not drawn) | . | -6.8% | . | ? | ? | .
Cn1nccc1NC(=O)Nc1cccc([N+](=O)[O-])c1 | ? | . | 7.5% | . | . | .
Cn1nccc1NC(=O)Nc1cccc(Cl)c1 | 31.6µM* | . | 9.2% | ? | ? | 32.6µM*
O=C(CCO)c1ccc(O)cc1 | 25.1µM* | . | . | ? | ? | -0.3%
O=C(O)C1Nc2c(Cl)cc(Cl)cc2C2C=CCC12 (stereo not drawn) | 17.3% | . | . | . | . | .
COc1ccc(-c2nc(SCC(=O)Nc3cc(C)on3)n[nH]2)cc1 | 39.8µM* | 3.5% | 3.3% | 16.3µM* | -8.6% | ?
COc1ccc2c(c1)CC[C@@H]1[C@@H]2CC[C@]2(C)[C@@H](NCCCCCCN3C(=O)C=CC3=O)CC[C@@H]12 | . | . | -12.5% | . | . | .
COc1ccc(N2CC(C(=O)NCCc3ccc(OC)c(OC)c3)CC2=O)cc1 (stereo not drawn) | -3.1% | 7.2% | -0.7% | . | . | .
CCN1C(=O)[C@@H]2[C@H]3C(=CC[C@H]2C1=O)C(=O)[C@H]1OC1[C@H]3O (stereo partly drawn) | . | . | -4.2%[13.1 µM] | . | . | .
COc1ccc(CCNC(=O)C2CC(=O)N(c3ccc(F)cc3)C2)cc1OC (stereo not drawn) | 0.794µM* | 2.7% | 0.2% | -8.7% | -8.1% | -0.2%
CN(CC(=O)Nc1sccc1C#N)C1CCCCC1 | 28.2µM* | -9.8% | 11.0% | -22.3% | -0.5% | 0.4%
COC(=O)CCC(=O)OC1(C)C(=O)C=C2C=C(CCCNC(=O)OC(C)(C)C)OC=C2C1=O (stereo not drawn) | . | . | 14.4% | . | . | .
O=C(O)[C@@H](c1ccccc1)N1Cc2ccccc2C1=O | 39.8µM* | 10.5% | 1.2% | 25.9µM* | 20.6µM* | -2.8%
COc1cccc(C(=O)Nc2c(C(=O)NC(C)(C)C)oc3ccccc23)c1 | . | -29.7%[46 µM] | . | . | . | .
O=C(O)C1Nc2c(O)cccc2C2C=CCC12 (stereo not drawn) | . | -5.8% | . | 10.3µM* | 2.06µM* | 5.4%
CC[C@H](C)[C@H](NC(=O)[C@H](Cc1ccc(O)cc1)NC(=O)[C@@H](NC(=O)[C@H](CCCNC(=N)N)NC(=O)[C@@H](N)CC(=O)O)C(C)C)C(=O)N[C@@H](Cc1cnc[nH]1)C(=O)N1CCC[C@H]1C(=O)N[C@@H](Cc1ccccc1)C(=O)N[C@@H](Cc1cnc[nH]1)C(=O)N[C@@H](CC(C)C)C(=O)N[C@@H](CC(C)C)C(=O)N[C@H](C(=O)N[C@@H](Cc1ccc(O)cc1)C(=O)N[C@@H](CO)C(=O)O)C(C)C | . | . | 4.1% | . | . | .
NCCCC(N)CC(=O)NCC1NC(=O)C(CO)NC(=O)C(N)CNC(=O)C(C2CCN=C(N)N2)NC(=O)/C(=C\NC(N)=O)NC1=O (stereo not drawn) | . | . | 18.2% | . | . | .
CC(=O)Nc1nc(-c2ccc(Cl)cc2)nc(C)c1C(C)=O | 25.1µM* | -14.3% | 18.9% | ? | ? | ?
Nc1ncnc2c1ncn2[C@@H]1O[C@H](C(=O)NC2CC2)[C@H](O)[C@H]1O | . | -7.7% | 0.6% | . | . | .
Cc1ccc(N2CC(NC(=O)C3CCCC3)CC2=O)cc1C (stereo not drawn) | . | -2.8%[46 µM] | . | . | . | .
Nc1ccc2c(c1)C(=O)C(=O)c1ccccc1-2 | ? | ? | -3.2% | ? | 6.51µM* | 86.9%
CC(=O)c1c(C)nc(C)nc1NC(=O)Cc1ccccc1 | ? | -3.7% | -1.9% | . | . | .
SMILES | MBNL1-CUG inh | Lamin A splicing | CBFb-RUNX1 inh | MBNL1 TRFRET | MBNL1-CUG Alpha | Menin-MLL HTRF
COC(=O)c1ccc(NC(=O)C(c2ccccc2)N2Cc3ccccc3C2=O)cc1 (stereo not drawn) | . | -4.4%[46 µM] | . | . | . | .
O=C(Nc1cc(C(=O)Nc2ccc(S(=O)(=O)O)cc2S(=O)(=O)O)cc(C(=O)Nc2ccc(S(=O)(=O)O)cc2S(=O)(=O)O)c1)Nc1cc(C(=O)Nc2ccc(S(=O)(=O)O)cc2S(=O)(=O)O)cc(C(=O)Nc2ccc(S(=O)(=O)O)cc2S(=O)(=O)O)c1 | . | ? | 1.3% | 20µM* | 28.2µM* | .
CC1NC(=O)C(N)CNC(=O)C(C2CCN=C(N)N2)NC(=O)/C(=C/NC(N)=O)NC(=O)C(CNC(=O)CC(N)CCCN)NC1=O (stereo not drawn) | . | . | 26.8% | . | . | .
CCCN1CCN(CCCNC(=O)Cn2c(-c3cccs3)cc3ccccc32)CC1 | . | -3.9%[46 µM] | . | . | . | .
CC(=O)N[C@@H](CSC(=O)[C@]1([C@@H](O)C(C)C)NC(=O)[C@H](C)[C@@H]1O)C(=O)O | . | . | 13.5%[13.1 µM] | . | . | .
C[C@@H]1NC(=O)[C@@H](N)CNC(=O)[C@H](C2CCNC(N)=N2)NC(=O)/C(=C/NC(N)=O)NC(=O)[C@H](CNC(=O)C[C@@H](N)CCCN)NC1=O (stereo partly drawn) | . | . | . | . | . | -11.0%
Nc1ccc2c(c1)C(=O)c1ccccc1C2=O | . | . | -14.9%[21.7 µM] | . | . | .
CCCCc1nc(SCC(=O)Nc2cc(C)on2)n[nH]1 | 2.2% | -7.0% | 4.1% | . | . | .
COc1ccc(-c2nc3c(c4c2C[C@H](c2ccccc2)OC4)CN(S(=O)(=O)c2ccc(Cl)c4nonc24)CC3)c(C)c1 | . | ? | -3.7%[13.1 µM] | . | . | .
NS(=O)(=O)c1ccc(NC(=O)Nc2ccc(S(N)(=O)=O)cc2)cc1 | -3.5% | . | 7.7% | . | . | .
COC(=O)C/C=C/C(C)C(OCc1cccc(Br)c1)C(C)C(OC)C1CCCCC1 (stereo not drawn) | . | . | 6.5%[13.1 µM] | . | . | .
CCOc1ccc(C[C@H]2NC(=O)CCSSC[C@@H](C(=O)N3CCC[C@H]3C(=O)N[C@@H](CCCN)C(=O)NCC(N)=O)NC(=O)[C@H](CC(N)=O)NC(=O)[C@H]([C@@H](C)O)NC(=O)[C@H]([C@@H](C)CC)NC2=O)cc1 | . | . | 4.4% | . | . | .
